Compound activity: PubChem, National Center for Advancing Translational Sciences (NCATS)
KB-V1 cytotox = qHTS assay for MDR1-selective chemotherapeutics: Primary screen using the drug-selected MDR subline cells KB-V1. KB-V1 MDR cells viability, CellTiter-Glo, 72 h. Potency, µM (titrated, usually from 46.1 µM), most hits filed as cytotoxic. 400,000 tested, 3.4% active; further: on the % scale 0 is the no-effect control and ±100 the full control effect; nearly all actives have a fitted effect of over 60% in size
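In this primary screen, KB-V1 cells overexpressing P-gp are incubated with library compounds (lowest to highest concentration) for 72 h at 37 degrees C before a luminescent ATP viability read.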
SW480 rerep = A quantitative high throughput screen for small molecules that induce DNA re-replication in SW480 colon adenocarcinoma cells. AID 624297, 2012. 340,000 tested, 1.8% active. Potency, µM (highest dose often 46.1 µM), inactives show top-dose re-replication activation, most hits filed as activators. SW480 DNA re-replication, Hoechst DNA content imaging, 48 h; further: % of control where 0% means no effect; nearly all actives have a fitted effect of over 55% in size
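First, 250 cells per well were seeded. Next, compound or vehicle (23 nL) was pinned in, plates sat 48 hr at 37 C. Finally Hoechst was added for 40 min before fluorescence scanning.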
ELG1 repair inh = qHTS screen for small molecules that inhibit ELG1-dependent DNA repair in human embryonic kidney (HEK293T) cells expressing luciferase-tagged ELG1. HEK293T ELG1-luciferase reporter, luminescence, 16 h; DNA damage induced by 5-fluorouridine. Potency, µM (highest dose often 46.1 µM), for the others: top-dose activity change, negative = inhibition, hits mostly inhibitors. 330,000 tested, 2.3% active. AID 504467, 2011; further: on the % scale 0 is the no-effect control and ±100 the full control effect; nearly all actives have a fitted effect of over 55% in size
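Overnight (16 hr) co-exposure of 2,000 cells/well to 5-fluorouridine and compound at 37 °C preceded detection. Luciferase was quantified via ONE-Glo luminescence; loss of signal denotes inhibition.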
KB-3-1 cytotox = qHTS assay for MDR1-selective chemotherapeutics: Primary screen using the parental adenocarcinoma cell KB-3-1 | Potency, µM (titrated, usually from 46.1 µM), most hits filed as cytotoxic | KB-3-1 viability, CellTiter-Glo ATP luminescence, 72 h | AID 1347075, 2019 | 400,000 tested, 1.4% active; further: on the % scale 0 is the no-effect control and ±100 the full control effect; nearly all actives have a fitted effect of over 60% in size
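Here the drug-naive KB-3-1 line serves as comparator for MDR sub-line selectivity; cells received compound titrations, 72 h at 37 °C, then CellTiter-Glo readout.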
MCF10A rerep = A quantitative high throughput screen for small molecules that induce DNA re-replication in MCF 10a normal breast cells | Potency, µM (series often up to 46.1 µM), for inactives: at the top dose activity, positive = re-replication, most hits filed as activators | AID 624296, 2012 | MCF 10A DNA re-replication, Hoechst nuclear intensity, 48 h | 350,000 tested, 2.9% active; further: % of control where 0% means no effect; nearly all actives have a fitted effect of over 50% in size
* hit, by the source's call; i = inactive; ? = inconclusive; . = no result given; ! = not active in a repeat. In the library only some 8.1% were active in any assay of this set; here they are far more common. The call rests on the fitted dose curve; in most records, active means well fitted curve in the direction sought with a large enough effect; inconclusive means small, poorly fitted or top-dose-only effect, or another doubt; inactive means no such curve, though single readings can be large; an effect the other way counts as inactive or inconclusive. Potency means the concentration at half of the fitted maximal effect.

SMILES | KB-V1 cytotox | SW480 rerep | ELG1 repair inh | KB-3-1 cytotox | MCF10A rerep
COc1ccccc1N(C)S(=O)(=O)c1ccc(C(=O)Nc2cc(OC)c(OC)c(OC)c2)cc1 | ? | ? | . | 16µM* | ?
CC(C(=O)NC(=O)NC1CCCCC1)N1CCN(c2ccc(O)cc2)CC1 (stereo not drawn) | 23µM* | -5% | 3% | i | 1%
CCCCn1c(N)c(N(CCOC)C(=O)COC(=O)CSc2cc(C)c3ccccc3n2)c(=O)[nH]c1=O | i | -63% | 14% | i | -19%
CCOC(=O)c1ccc(NC(=O)CCc2nc(-c3ccc(C)cc3)no2)cc1 | i | 9% | 15% | i | 15µM*
COc1cc(NCCC(=O)c2cccs2)c(OC)cc1Cl | i | ? | -24% | i | 21µM*
COc1ccc(-c2cc(C(F)(F)F)n3nc(C(=O)N(C)Cc4ccccc4)cc3n2)cc1OC | ? | 21µM* | 21µM* | i | ?
C=CCN(c1ccccc1)S(=O)(=O)c1cccc(C(=O)Nc2ccc(N3CCOCC3)cc2)c1 | ? | ? | 15µM* | ? | 12%
Cc1ccc(-c2csc(NC(=O)CN3C(=O)CCC3=O)n2)cc1 | i | -1% | 16% | i | -18%
CC(C)Oc1ccc(C(CCNCc2ccc(O)cc2)c2ccccc2)cc1 (stereo not drawn) | 18µM* | 18% | 9% | ? | ?
COc1cc(Cl)ccc1NC(=O)COc1ccccc1C(=O)N1CCN(c2ccc(O)cc2)CC1 | ? | 19% | 13µM* | i | -4%
NC(=O)c1ccsc1NC(=O)COC(=O)CSc1ccc(Cl)cc1 | i | -4% | -6% | i | -31%
COc1ccc(CNCc2cc3c(C(C)(C)C)nn(-c4ccccc4)c3[nH]c2=O)cc1 | ? | -3% | -14% | i | 8%
CCOC(=O)c1ccc(Oc2cn[nH]c2-c2ccc(O)cc2O)cc1 | i | -13% | ? | 23µM* | ?
CCCCCc1c(O)c2ccccc2[nH]c1=O | 16µM* | -10% | 6% | i | -4%
CC(C)CC1Nc2ncnc(N3CCN(c4ccccn4)CC3)c2N(Cc2ccc(Cl)cc2)C1=O (stereo not drawn) | 23µM*! | 13% | -12% | ? | 81%
CCOc1ccc(NC(=O)CN(C)C(=O)c2ccccc2CCc2ccccc2)cc1OCC | ? | 0% | 7.3µM* | i | ?
CCOc1ccc(NC(=O)c2cccc(OC(=S)N3CCC(C)CC3)c2)cc1 | 18µM* | 22% | 7% | i | 14%
Cc1nonc1OCCN1CCN(c2ccc([N+](=O)[O-])cc2)CC1 | i | -2% | 21µM* | i | 0%
CC(C)(C)S(=O)(=O)c1nc2ccccc2s1 | i | 1% | 16% | i | 19%
COc1cc2nc(C3CCC3)nc(N3CCN(c4ccccn4)CC3)c2cc1OC | ? | 1% | 10µM* | ? | ?
COc1ccc(/C=N/N=C2/NC(=O)C(CC(=O)O)S2)cc1OS(=O)(=O)c1ccccc1 (stereo not drawn) | i | -4% | 6% | i | -18%
Cc1ccc(CSCCNC(=O)CSCc2ccc([N+](=O)[O-])cc2)cc1 | i | 17% | 1% | i | -6%
CC(/C=N/N1CCN(c2ccccc2)CC1)=C\c1ccccc1 | i | -2% | ? | i | 2%
Cc1ccc(NC(=O)N[C@@H](CC(C)C)C(=O)O)c(C)c1 | i | -3% | 0% | i | 6%
COc1ccc(-c2ccc([C@H]3[C@@H]4C=CCC[C@@]4(C)C(=O)N3Cc3ccccc3)c(F)c2)cc1 | 7.3µM* | 0% | ? | ? | ?
